Data reported in PubChem BioAssay (NCATS).
Inconclusive results are not listed. Calls of active or inactive are those of the source. Unless noted, the call rests on the fitted dose curve; in most records, active means well fitted curve in the direction sought with a large enough effect; inconclusive means small, poorly fitted or top-dose-only effect, or another doubt; inactive means no such curve, though single readings can be large; an effect the other way counts as inactive or inconclusive.

Tests used:
[1] = target: M-phase phosphoprotein 8 (Homo sapiens) (UniProt Q99549); assay: qHTS Validation Assay for Inhibitors for MPP8 Chromodomain Interactions with Methylated Histone Tails (AID 488949);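 further: AlphaScreen signal from MPP8 chromodomain bound to biotinylated H3K9me3 peptide; top concentration of the series differs between compounds; on the % scale 0 is the no-effect control and ±100 the full control effect; nearly all actives have a fitted effect of over 55% in size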
Outline: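 Disruption of the preformed MPP8–trimethyl-H3K9 peptide complex (both 50 nM, 30 min, RT) is measured after 30 min compound exposure, using AlphaScreen proximity beads; aurintricarboxylic acid titration serves as plate control.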

[2] = target: Chromobox protein homolog 1 (Homo sapiens) (UniProt P83916); assay: qHTS Validation Assay for Inhibitors of HP1-beta Chromodomain Interactions with Methylated Histone Tails (AID 488953);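 further: loss of AlphaScreen luminescence from HP1-beta binding biotinylated H3K9me3 peptide; series mostly up to about 110 µM; on the % scale 0 is the no-effect control and ±100 the full control effect; nearly all actives have a fitted effect of over 50% in size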
Outline: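 AlphaScreen proximity readout: streptavidin donor and Ni-chelate acceptor beads, 10 ug/mL final, 30 min dark, RT. Complex of 50 nM HP1-beta and 50 nM b-H3(1-18)K9me3 formed 30 min, then compound-treated 30 min; PBS pH 7.4/0.01% Tween-20.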

[3] = target: Methanococcus maripaludis chaperonin (MmCpn) (UniProt Q6LX38); assay: High-Throughput Screening for Modulators of Cytosolic Chaperonin Activity: MmCpn Primary Screen (AID 488978);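 further: 50 nM MmCpn enzyme hydrolysing 30 µM ATP at 37 °C; 0% is about no effect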
Outline: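 Measures ATPase turnover of the M. maripaludis chaperonin (50 nM final) against 30 uM ATP over 10 min at 37C, with compound added 5 min beforehand at room temperature. ADP is quantified by HTRF immunodetection.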

[4] = target: Transient receptor potential cation channel subfamily V member 1 (Homo sapiens) (UniProt Q8NER1); assay: HTS Assay for Compounds that Act as Enhancers of the Vanilloid Receptor 1 (AID 488979); further: 0% is about no effect
Outline: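 Calcium influx kinetics via Fluo-8 (480/520 nm) in TRPV1-expressing cells, 2000/well cultured overnight at 35.5C. Compound-alone read 3 min (agonist phase), followed by EC20 capsaicin challenge for 2 min (enhancer phase).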

[5] = target: Thyrotropin receptor (Homo sapiens) (UniProt P16473); assay: qHTS Assay for Antagonists of the Thyroid Stimulating Hormone Receptor (AID 488980); further: series mostly up to about 58 µM; 0% is about no effect
Outline: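 Cells expressing human TSHR (HEK293) are dispensed in HBSS/HEPES containing 70 uM RO 20-1724, compound is added, then TSH at EC80 (4 nM final). Antibody in lysis buffer follows, 30 minutes at room temperature before HTRF detection.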

[6] = target: D(1A) dopamine receptor (Homo sapiens) (UniProt P21728); assay: HTS Assay for Allosteric Agonists of the Human D1 Dopamine Receptor: Primary Screen for Agonists (AID 488981); further: 0% is about no effect
Outline: (§1)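 Calcium flux in an inducible, force-coupled HEK293 Trex D1 line (overnight at 30 C): agonist mode is the 180 s kinetic read after compound; potentiator mode is the following 180 s read after dopamine at EC20.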

[7] = target: D(1A) dopamine receptor (Homo sapiens) (UniProt P21728); assay: HTS Assay for Allosteric Agonists of the Human D1 Dopamine Receptor: Primary Screen for Potentiators (AID 488982); further: potency means the concentration at half of the fitted maximal effect
Outline: as §1

[8] = target: D(1A) dopamine receptor (Homo sapiens) (UniProt P21728); assay: HTS Assay for Allosteric Agonists of the Human D1 Dopamine Receptor: Primary Screen for Antagonists (AID 488983);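 further: calcium flux response to an EC80 dopamine challenge measured with no-wash dye; nearly all actives have a fitted effect of over 65% in size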; further: potency means the concentration at half of the fitted maximal effect
Outline: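 Calcium flux readout, no-wash dye, inducible HEK293 T-REx D1 line (force-coupled). Compound added after 10 s baseline, 180 s kinetic read; then dopamine at EC80, further 180 s read.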

[9] = target: ATP-dependent 6-phosphofructokinase (Trypanosoma brucei brucei) (UniProt O15648); assay: qHTS Assay to Find Inhibitors of T. brucei phosphofructokinase: hit validation (AID 492961);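 further: luminescence reports ADP formed as PFK phosphorylates fructose-6-phosphate with ATP; series mostly up to about 51 µM; on the % scale 0 is the no-effect control and ±100 the full control effect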
Outline: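 Measures ADP output of PFK (1.25 nM) at 0.1 mM ATP, 0.5 mM F6P, pH 8.0 TEA buffer with 5 mM MgCl2. No-enzyme wells define full inhibition; uninhibited enzyme wells define zero.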

[10] = target: ATPase family AAA domain-containing protein 5 (Homo sapiens) (UniProt Q96QE3); assay: Validation screen for small molecules that inhibit ELG1-dependent DNA repair in human embryonic kidney (HEK293T) cells expressing luciferase-tagged ELG1 (AID 493107);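 further: cells co-treated with the DNA-damaging agent 5-fluorouridine alongside compound; series mostly up to about 46 µM; on the % scale 0 is the no-effect control and ±100 the full control effect; inhibitors lower the ELG1-luciferase luminescence signal; nearly all actives have a fitted effect of over 70% in size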
Outline: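 ELG1-luciferase HEK293T reporter; 5-fluorouridine + compound/DMSO, 16 hr, 37 °C, 5% CO2; ONE-Glo 30 min RT; luminescence read, qHTS format.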

[11] = target: Thyrotropin-releasing hormone receptor (Homo sapiens) (UniProt P34981); assay: qHTS for Small Molecule Agonists and Allosteric Enhancers of Human TRH Receptor: Validation Screen for Agonists (AID 493127;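 active means calcium activation more than 3 SD above the typical response in the agonist read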;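 further: intracellular calcium rise by fluo-8 fluorescence before TRH EC20 addition; 0% is about no effect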); conditions: TRH receptor agonist cell assay; at 2 µM; stronger effect = higher value
Outline: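 Read-out: intracellular calcium release measured kinetically by FDSS (fluo-8, ex 480/em 530 nm), 1 reading/s after a 10-cycle baseline. TRHR cells, 2000/well, cultured 18 h at 33.5C, dye-loaded at room temp. Compound-evoked positive calcium signal flags agonists.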

[12] = Nrf2 qHTS screen for inhibitors: Validation (AID 493153; active means well fitted inhibition curve with a large enough effect in the main read-out, with a control signal flat, not every such curve was filed as active); conditions: Potency: luciferase luminescence; viability change: measured here: cytotoxicity max response
Outline: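 Concentration-response test in A549 ARE_Fluc reporter cells (5% FBS OPTI-MEM), compound exposure 18-24 h at 37°C, 5% CO2. Cell viability measured first by CellTiter-Fluor fluorescence; ARE-driven luciferase luminescence then measured as Nrf2 activity.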

[13] = qHTS for Inhibitors of Cell Surface uPA Generation: Validation Assay (AID 493164);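 further: RAW 264.7 macrophage cells exposed to compound for 18 h; 0% is about no effect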
Outline: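 Compounds are titrated over seven points (2.45 nM–38.3 uM final) onto pre-plated RAW 264.7 cells and incubated for 18 h. Retained intracellular ATP, measured with ATP-Lite, indicates blocked lethal factor entry.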

[14] = target: Galactokinase (Homo sapiens) (UniProt P51570); assay: qHTS Validation Assay for Inhibitors of Human Galactokinase (GALK) (AID 493189); further: 0% is about no effect
Outline: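 Compounds were pin-transferred into ATP buffer, then GALK-galactose mix was added (final 5 nM enzyme, 100 uM galactose, 35 uM ATP). After 1 h at room temperature, remaining ATP was measured luminescently.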

[15] = Validation screen for small molecules that induce DNA re-replication in SW480 colon adenocarcinoma cells (AID 504364); further: 0% is about no effect
Outline: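 Read-out: total Hoechst intensity of nuclei by fluorescence scanning imager; hits raise the fraction of nuclei with elevated DNA content. Cells received compound for 48 hr at 37 C before a 40 min stain.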

[16] = target: Peptidyl-prolyl cis-trans isomerase NIMA-interacting 1 (Homo sapiens) (UniProt Q13526); assay: qHTS Validation Assay to Find Inhibitors of Pin1 (AID 504536; active means well fitted inhibition curve with a large enough effect in the polarisation, with a control signal flat, not every such curve was filed as active; the % refers to the polarisation;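 further: 0% = full Pin1 enzyme wells and -100% = no-enzyme wells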)
Outline: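 Fluorescence polarization competition: compounds (titration) displace HiFluor-488-labeled Pin1-1b peptide from Pin1 (0.3 uM final) in pH 7.5 HEPES buffer with DTT, 10 min at room temperature; %Activity normalized to no-enzyme wells, curves fitted.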

[17] = target: Phosphoglycerate kinase, glycosomal (Trypanosoma brucei brucei) (UniProt P07378); assay: qHTS Validation Assay to Find Inhibitors of Phosphoglycerate Kinase (AID 504547);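 further: control wells lack PGK and mark full inhibition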
Outline: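 Luminescence end-point (Kinase-Glo Plus, 10 min) after a 60 min room-temperature coupled reaction. GAPDH at 100nM final supplies 1,3-BPG to PGK. Buffer: 100mM TEA pH 7.6, 5mM MgCl2, 0.01% Tween-20. Wells lacking PGK served as controls.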

[18] = target: phosphoglycerate mutase (Leishmania major) (UniProt Q4Q090); assay: qHTS Validation Assay to Find Inhibitors of Phosphoglycerate Mutase (AID 504548);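 further: end-point luminescence from Kinase-GloPlus after the PGAM reaction; series mostly up to about 58 µM; on the % scale 0 is the no-effect control and ±100 the full control effect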
Outline: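 L. major PGAM (1.25nM final) was added to substrate buffer and pinned compound, incubated 45 minutes at room temperature, then Kinase-GloPlus added; luminescence read after 10 minutes. Buffer: 100 mM TEA pH 7.6, 5 mM MgCl2, 0.01% Tween-20.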

[19] = target: Ubiquitin carboxyl-terminal hydrolase 1 (Homo sapiens) (UniProt O94782); assay: Inhibitors of USP1/UAF1: Pilot qHTS (AID 504865);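 further: rhodamine fluorescence freed from ubiquitin-rhodamine substrate followed over time; top concentration of the series differs between compounds; on the % scale 0 is the no-effect control and ±100 the full control effect; nearly all actives have a fitted effect of over 35% in size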
Outline: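 Kinetic fluorescence assay: 1nM USP1/UAF1, 15 min compound preincubation, then 150nM Ub-Rho; 480/540 nm.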

[20] = Validation screen for small molecules that induce genotoxicity in human embryonic kidney (HEK293T) cells expressing luciferase-tagged ELG1 (AID 493106); further: 0% is about no effect
Outline: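 qHTS format; 2,000 HEK293T ELG1-luc cells/well; 23 nL compound via pin tool; 16 hr, 37 °C/5% CO2; ONE-Glo, 30 min RT; luminescence read.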

Sequence of Peptidyl-prolyl cis-trans isomerase NIMA-interacting 1 (Homo sapiens) (Q13526 whole entry, looked up): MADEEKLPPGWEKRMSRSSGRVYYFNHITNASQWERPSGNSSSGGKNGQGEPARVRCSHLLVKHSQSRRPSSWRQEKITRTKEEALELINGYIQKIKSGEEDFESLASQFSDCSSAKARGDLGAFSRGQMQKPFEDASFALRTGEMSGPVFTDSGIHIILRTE
Sequence of Thyrotropin receptor (Homo sapiens) (P16473 whole entry, looked up): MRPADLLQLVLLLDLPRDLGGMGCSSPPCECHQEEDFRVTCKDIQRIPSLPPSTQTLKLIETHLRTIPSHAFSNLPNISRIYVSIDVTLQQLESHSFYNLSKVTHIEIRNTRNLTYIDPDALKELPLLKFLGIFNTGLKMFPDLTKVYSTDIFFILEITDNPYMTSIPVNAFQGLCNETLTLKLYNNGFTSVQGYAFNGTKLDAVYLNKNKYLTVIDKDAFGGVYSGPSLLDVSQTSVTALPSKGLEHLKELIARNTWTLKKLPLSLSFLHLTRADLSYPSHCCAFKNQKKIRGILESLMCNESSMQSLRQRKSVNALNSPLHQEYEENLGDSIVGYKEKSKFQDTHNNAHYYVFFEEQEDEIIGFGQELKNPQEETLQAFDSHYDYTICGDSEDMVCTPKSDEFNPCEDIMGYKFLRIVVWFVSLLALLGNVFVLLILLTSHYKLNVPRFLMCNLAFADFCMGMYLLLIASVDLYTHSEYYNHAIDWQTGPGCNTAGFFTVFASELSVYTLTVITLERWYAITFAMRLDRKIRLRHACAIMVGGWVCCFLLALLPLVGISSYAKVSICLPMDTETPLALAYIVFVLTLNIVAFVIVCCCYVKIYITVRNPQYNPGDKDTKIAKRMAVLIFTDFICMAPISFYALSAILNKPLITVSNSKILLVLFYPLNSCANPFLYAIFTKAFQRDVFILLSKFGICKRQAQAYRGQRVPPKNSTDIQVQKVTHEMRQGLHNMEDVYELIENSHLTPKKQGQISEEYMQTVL
Sequence of Chromobox protein homolog 1 (Homo sapiens) (P83916 whole entry, looked up): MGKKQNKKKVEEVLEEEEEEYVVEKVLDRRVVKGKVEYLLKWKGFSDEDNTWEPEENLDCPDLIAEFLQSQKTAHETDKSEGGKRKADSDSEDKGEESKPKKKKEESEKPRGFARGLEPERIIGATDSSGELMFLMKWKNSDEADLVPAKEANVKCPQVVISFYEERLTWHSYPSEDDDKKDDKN
Sequence of ATPase family AAA domain-containing protein 5 (Homo sapiens) (Q96QE3 whole entry, looked up, the tested form may be a part): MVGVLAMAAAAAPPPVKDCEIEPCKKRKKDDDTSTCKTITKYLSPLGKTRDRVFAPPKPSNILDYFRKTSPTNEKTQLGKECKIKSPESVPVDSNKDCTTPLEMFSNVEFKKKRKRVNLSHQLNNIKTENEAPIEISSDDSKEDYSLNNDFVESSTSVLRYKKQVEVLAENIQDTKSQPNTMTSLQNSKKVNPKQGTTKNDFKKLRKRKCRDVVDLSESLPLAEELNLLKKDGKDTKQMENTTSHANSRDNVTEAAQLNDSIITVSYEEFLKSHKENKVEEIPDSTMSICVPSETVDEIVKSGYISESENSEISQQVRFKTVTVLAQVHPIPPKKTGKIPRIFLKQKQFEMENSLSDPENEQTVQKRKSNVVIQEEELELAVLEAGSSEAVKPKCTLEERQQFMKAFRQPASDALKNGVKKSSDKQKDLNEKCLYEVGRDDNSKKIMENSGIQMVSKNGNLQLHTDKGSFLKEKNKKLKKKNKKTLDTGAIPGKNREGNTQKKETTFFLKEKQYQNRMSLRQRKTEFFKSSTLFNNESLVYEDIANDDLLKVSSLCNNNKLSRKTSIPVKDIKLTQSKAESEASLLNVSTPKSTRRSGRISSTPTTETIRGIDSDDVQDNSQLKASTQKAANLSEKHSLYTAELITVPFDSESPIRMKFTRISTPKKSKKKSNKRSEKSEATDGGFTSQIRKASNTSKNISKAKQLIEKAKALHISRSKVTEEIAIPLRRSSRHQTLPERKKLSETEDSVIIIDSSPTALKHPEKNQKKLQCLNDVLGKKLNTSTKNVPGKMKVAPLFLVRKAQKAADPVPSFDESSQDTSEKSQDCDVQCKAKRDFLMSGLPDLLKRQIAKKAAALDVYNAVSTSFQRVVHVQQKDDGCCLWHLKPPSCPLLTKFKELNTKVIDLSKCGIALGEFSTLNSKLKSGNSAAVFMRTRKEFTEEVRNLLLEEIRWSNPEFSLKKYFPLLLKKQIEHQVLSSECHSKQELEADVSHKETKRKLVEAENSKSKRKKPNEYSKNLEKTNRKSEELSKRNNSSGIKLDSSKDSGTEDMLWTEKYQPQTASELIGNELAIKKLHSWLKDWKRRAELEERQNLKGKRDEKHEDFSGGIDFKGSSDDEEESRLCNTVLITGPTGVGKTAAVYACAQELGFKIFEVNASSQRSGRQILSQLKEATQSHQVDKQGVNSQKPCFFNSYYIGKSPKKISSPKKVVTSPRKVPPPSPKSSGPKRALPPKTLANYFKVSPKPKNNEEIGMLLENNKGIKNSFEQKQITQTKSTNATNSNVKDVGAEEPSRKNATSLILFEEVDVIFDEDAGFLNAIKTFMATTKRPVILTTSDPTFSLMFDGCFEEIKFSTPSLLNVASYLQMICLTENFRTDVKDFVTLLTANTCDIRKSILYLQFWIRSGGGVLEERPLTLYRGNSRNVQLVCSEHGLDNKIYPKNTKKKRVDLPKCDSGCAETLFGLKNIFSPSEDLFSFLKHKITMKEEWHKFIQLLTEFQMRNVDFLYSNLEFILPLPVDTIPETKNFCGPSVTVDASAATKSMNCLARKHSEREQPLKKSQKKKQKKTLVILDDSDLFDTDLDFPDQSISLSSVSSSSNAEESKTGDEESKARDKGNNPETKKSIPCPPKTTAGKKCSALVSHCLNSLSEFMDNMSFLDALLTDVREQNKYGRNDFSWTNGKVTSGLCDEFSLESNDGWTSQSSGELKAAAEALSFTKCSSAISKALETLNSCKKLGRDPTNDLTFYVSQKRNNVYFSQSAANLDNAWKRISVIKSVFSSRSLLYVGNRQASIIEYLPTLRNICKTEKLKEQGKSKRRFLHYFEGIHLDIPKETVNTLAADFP
Sequence of ATP-dependent 6-phosphofructokinase (Trypanosoma brucei brucei) (O15648 whole entry, looked up): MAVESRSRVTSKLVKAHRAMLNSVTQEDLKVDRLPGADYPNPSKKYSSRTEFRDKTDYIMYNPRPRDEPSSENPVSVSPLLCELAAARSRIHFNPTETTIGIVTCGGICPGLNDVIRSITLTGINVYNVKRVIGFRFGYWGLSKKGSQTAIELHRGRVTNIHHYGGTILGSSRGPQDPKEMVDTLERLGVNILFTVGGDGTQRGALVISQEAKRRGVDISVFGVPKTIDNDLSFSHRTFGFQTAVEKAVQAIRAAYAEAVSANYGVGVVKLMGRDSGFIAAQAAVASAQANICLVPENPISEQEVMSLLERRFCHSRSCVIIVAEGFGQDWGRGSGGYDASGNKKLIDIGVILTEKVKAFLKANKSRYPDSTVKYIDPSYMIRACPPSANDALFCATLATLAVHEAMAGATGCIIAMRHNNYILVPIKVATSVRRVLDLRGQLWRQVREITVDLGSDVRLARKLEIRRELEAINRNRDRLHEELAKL
Sequence of Ubiquitin carboxyl-terminal hydrolase 1 (Homo sapiens) (O94782 whole entry, looked up): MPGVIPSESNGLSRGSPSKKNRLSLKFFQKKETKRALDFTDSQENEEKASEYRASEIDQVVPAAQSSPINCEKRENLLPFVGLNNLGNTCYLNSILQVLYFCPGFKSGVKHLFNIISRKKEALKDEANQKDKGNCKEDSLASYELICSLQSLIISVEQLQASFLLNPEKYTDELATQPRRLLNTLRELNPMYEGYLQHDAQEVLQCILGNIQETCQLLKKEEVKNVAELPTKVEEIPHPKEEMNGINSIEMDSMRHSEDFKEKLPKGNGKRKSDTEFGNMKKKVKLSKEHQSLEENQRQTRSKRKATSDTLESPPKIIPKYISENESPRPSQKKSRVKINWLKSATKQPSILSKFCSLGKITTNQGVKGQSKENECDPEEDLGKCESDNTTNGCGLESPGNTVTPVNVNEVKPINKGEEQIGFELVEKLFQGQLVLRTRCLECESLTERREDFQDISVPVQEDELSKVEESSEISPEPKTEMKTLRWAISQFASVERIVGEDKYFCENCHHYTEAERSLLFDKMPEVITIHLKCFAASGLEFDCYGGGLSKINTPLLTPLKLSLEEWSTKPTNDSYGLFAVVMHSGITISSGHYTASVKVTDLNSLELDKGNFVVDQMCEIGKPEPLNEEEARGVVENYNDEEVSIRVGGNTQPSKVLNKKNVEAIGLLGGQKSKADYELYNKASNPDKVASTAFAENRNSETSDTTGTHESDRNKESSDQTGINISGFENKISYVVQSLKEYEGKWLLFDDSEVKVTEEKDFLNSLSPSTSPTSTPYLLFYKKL
Sequence of Transient receptor potential cation channel subfamily V member 1 (Homo sapiens) (Q8NER1 whole entry, looked up): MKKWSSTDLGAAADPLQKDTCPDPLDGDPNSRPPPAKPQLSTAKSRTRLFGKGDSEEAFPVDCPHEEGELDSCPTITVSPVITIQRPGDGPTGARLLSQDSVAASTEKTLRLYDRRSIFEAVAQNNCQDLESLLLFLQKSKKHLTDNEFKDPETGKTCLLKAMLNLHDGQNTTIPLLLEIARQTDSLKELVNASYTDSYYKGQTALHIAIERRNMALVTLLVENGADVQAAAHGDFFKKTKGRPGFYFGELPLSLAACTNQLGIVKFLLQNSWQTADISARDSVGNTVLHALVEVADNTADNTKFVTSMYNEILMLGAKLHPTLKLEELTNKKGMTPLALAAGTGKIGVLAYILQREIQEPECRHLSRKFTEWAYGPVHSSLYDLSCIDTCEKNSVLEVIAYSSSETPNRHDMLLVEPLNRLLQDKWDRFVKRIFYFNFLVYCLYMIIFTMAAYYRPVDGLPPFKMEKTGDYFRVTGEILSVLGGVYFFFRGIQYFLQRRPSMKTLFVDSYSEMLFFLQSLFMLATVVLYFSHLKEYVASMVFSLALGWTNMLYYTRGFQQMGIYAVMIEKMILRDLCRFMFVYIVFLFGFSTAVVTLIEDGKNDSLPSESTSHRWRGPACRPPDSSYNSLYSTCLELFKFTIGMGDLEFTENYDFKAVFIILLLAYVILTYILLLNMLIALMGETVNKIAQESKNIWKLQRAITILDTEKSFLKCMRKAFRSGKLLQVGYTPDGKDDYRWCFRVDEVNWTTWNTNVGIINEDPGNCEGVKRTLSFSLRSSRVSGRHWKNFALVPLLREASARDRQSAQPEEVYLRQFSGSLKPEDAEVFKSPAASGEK

CCN1CCC[C@H]1CNC(=O)c1c(O)c(Cl)cc(Cl)c1OC
inactive: Potency [1] | Potency [2] | outcome [3] | outcome [4] | outcome [5] | Potency [6] | Potency [7] | Potency [8] | outcome [9] | Potency [10] | activation [11] 0.938% | Potency [12] | outcome [13] | outcome [14] | outcome [15] | outcome [16] | outcome [17] | outcome [18] | Potency [19]
-0.523%: viability change [12]

CN(C)CCOC(=O)COc1ccc(Cl)cc1
9.38%: viability change [12]
inactive: Potency [1] | Potency [2] | outcome [3] | outcome [4] | outcome [5] | Potency [6] | Potency [7] | Potency [8] | outcome [9] | Potency [20] | Potency [10] | activation [11] 0.188% | Potency [12] | outcome [13] | outcome [14] | outcome [15] | outcome [16] | outcome [17] | outcome [18] | Potency [19]

CCn1ccnc1CC1COc2ccccc2O1 (stereo not drawn)
-1.46%: viability change [12]
inactive: Potency [1] | Potency [2] | outcome [3] | outcome [4] | outcome [5] | Potency [6] | Potency [7] | Potency [8] | Potency [20] | activation [11] 1.56% | Potency [12] | outcome [13] | outcome [14] | outcome [15] | outcome [16] | outcome [17] | outcome [18] | Potency [19]

CSc1ccc(C(=O)c2[nH]c(=O)[nH]c2C)cc1
active: Potency [7] 2.31 µM
inactive: Potency [1] | Potency [2] | outcome [3] | outcome [4] | outcome [5] | Potency [6] | Potency [8] | outcome [9] | Potency [12] | outcome [13] | outcome [14] | outcome [15] | outcome [16] | outcome [17] | outcome [18] | Potency [19]
0%: viability change [12]

CC(=O)OCC1=C(C(=O)O)N2C(=O)[C@@H](NC(=O)Cc3cccs3)[C@H]2SC1
0.396%: viability change [12]
inactive: Potency [1] | Potency [2] | outcome [3] | outcome [4] | outcome [5] | Potency [6] | Potency [7] | Potency [8] | outcome [9] | Potency [10] | activation [11] 0.938% | Potency [12] | outcome [13] | outcome [14] | outcome [15] | outcome [17] | outcome [18] | Potency [19]

C[C@]12CCC(=O)C=C1CC[C@@H]1[C@@H]2CC[C@@]2(C)[C@H]1CC[C@]2(O)C(=O)CO
inactive: Potency [1] | Potency [2] | outcome [3] | outcome [4] | outcome [5] | Potency [6] | Potency [7] | Potency [8] | outcome [9] | Potency [20] | activation [11] 0.188% | outcome [13] | outcome [14] | outcome [15] | outcome [16] | outcome [17] | outcome [18] | Potency [19]

CN(C)C(=O)Oc1cccc([N+](C)(C)C)c1
inactive: Potency [1] | Potency [2] | outcome [3] | outcome [4] | outcome [5] | Potency [6] | Potency [7] | Potency [8] | outcome [9] | Potency [20] | Potency [10] | activation [11] 0.625% | Potency [12] | outcome [13] | outcome [14] | outcome [15] | outcome [16] | outcome [17] | outcome [18] | Potency [19]
0.794%: viability change [12]

CCCOc1ccccc1-c1nc2n[nH]nc2c(=O)[nH]1
-11.3%: viability change [12]
inactive: Potency [1] | Potency [2] | outcome [3] | outcome [4] | outcome [5] | Potency [6] | Potency [7] | Potency [8] | outcome [9] | Potency [20] | Potency [10] | activation [11] -3.25% | Potency [12] | outcome [13] | outcome [14] | outcome [15] | outcome [17] | outcome [18] | Potency [19]

N[C@@H](COP(=O)(O)O)C(=O)O
6.46%: viability change [12]
inactive: Potency [1] | Potency [2] | outcome [3] | outcome [4] | outcome [5] | Potency [6] | Potency [7] | Potency [8] | Potency [20] | Potency [10] | activation [11] 1% | Potency [12] | outcome [13] | outcome [14] | outcome [15] | outcome [16] | outcome [17] | outcome [18] | Potency [19]

CCCN(CCC)CCc1cccc2c1CC(=O)N2
inactive: Potency [1] | Potency [2] | outcome [3] | outcome [4] | outcome [5] | Potency [6] | Potency [7] | Potency [8] | Potency [20] | Potency [10] | activation [11] -3.31% | Potency [12] | outcome [13] | outcome [14] | outcome [15] | outcome [16] | outcome [17] | outcome [18] | Potency [19]
1.11%: viability change [12]

O=C(CCNNC(=O)c1ccncc1)NCc1ccccc1
-3.76%: viability change [12]
inactive: Potency [1] | Potency [2] | outcome [3] | outcome [4] | outcome [5] | Potency [6] | Potency [7] | Potency [8] | outcome [9] | Potency [20] | Potency [10] | activation [11] 0.188% | Potency [12] | outcome [13] | outcome [14] | outcome [15] | outcome [16] | outcome [17] | outcome [18] | Potency [19]

NC/C=C/C(=O)O
-0.253%: viability change [12]
inactive: Potency [1] | Potency [2] | outcome [3] | outcome [4] | outcome [5] | Potency [6] | Potency [7] | Potency [8] | outcome [9] | Potency [20] | Potency [10] | activation [11] 0.688% | Potency [12] | outcome [13] | outcome [14] | outcome [15] | outcome [16] | outcome [17] | outcome [18] | Potency [19]

CN1CCN(C2=Nc3ccccc3Oc3ccc(Cl)cc32)CC1
-14.3%: viability change [12]
inactive: Potency [1] | Potency [2] | outcome [3] | outcome [4] | outcome [5] | Potency [6] | Potency [7] | outcome [9] | Potency [20] | Potency [10] | Potency [12] | outcome [13] | outcome [14] | outcome [15] | outcome [16] | outcome [17] | outcome [18] | Potency [19]
active: Potency [8] 0.398 µM
